In PubChem BioAssay (NCI):
“And” between values parts separate entries of the source, which are not always exact repeats. Equal entries are not always repeated. Compounds without any hit were thinned out: in the full panel of roughly 79,000, 15% have a hit. Some structures have more than one record in an assay (separate samples or runs), and their calls can disagree. The source made the active and inactive calls. No stated cut-off is given here; in the data, active means growth inhibition above about 70%; inactive means the rest.

What was measured:
[1] = NCI Yeast Anticancer Drug Screen. Data for the rad50EPP+ strain (AID 151);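 further: 0% = growth of vehicle-treated control cultures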; conditions: S. cerevisiae rad50 mutant strain, stronger effect = higher value
Method in brief: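 Measured: growth inhibition of rad50EPP+ yeast. Reference: vehicle-treated controls. Screen uses strains with defined genetic alterations in DNA damage repair or cell cycle control.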

[2] = NCI Yeast Anticancer Drug Screen. Data for the mgt1 strain (AID 153); conditions: S. cerevisiae mgt1 mutant growth inhibition, stronger effect = higher value
Method in brief: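 Compounds were applied to mgt1 mutant yeast, and growth was then compared against vehicle-treated control cultures to give percent inhibition.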

[3] = NCI Yeast Anticancer Drug Screen. Data for the rad50 strain (AID 155);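 further: 0% = growth of vehicle-only cultures of the same strain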; conditions: S. cerevisiae rad50 strain growth inhibition, stronger effect = higher value
Method in brief: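 Genetically altered yeast (DNA repair pathway); compound treatment; growth inhibition vs vehicle ctrl.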

[4] = NCI Yeast Anticancer Drug Screen. Data for the mec2-1 strain (AID 157); conditions: S. cerevisiae mec2-1 strain, stronger effect = higher value
Method in brief: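 Compounds were applied to mec2-1 yeast cells. Their growth was then compared with that of vehicle-treated cultures to give growth inhibition.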

[5] = NCI Yeast Anticancer Drug Screen. Data for the rad14 strain (AID 159);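 further: 0% = growth of vehicle-treated control cultures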; conditions: S. cerevisiae rad14 strain growth inhibition, stronger effect = higher value
Method in brief: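 Test compounds were applied to a repair-deficient yeast strain. Its growth was then compared with that of cultures given vehicle alone, and inhibition was expressed relative to those controls.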

[6] = NCI Yeast Anticancer Drug Screen. Data for the sgs1 mgt1 strain (AID 161);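 further: 0% = growth of cultures given vehicle only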; conditions: S. cerevisiae sgs1 mgt1 strain, stronger effect = higher value
Method in brief: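 This yeast growth screen uses a strain with defined DNA-repair lesions; compound-treated growth is compared with vehicle-treated growth.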

[7] = NCI Yeast Anticancer Drug Screen. Data for the cln2 rad14 strain (AID 165);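 further: 0% = growth equal to vehicle treated cultures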; conditions: S. cerevisiae cln2 rad14 strain, stronger effect = higher value
Method in brief: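 Strain: cln2 rad14 yeast, altered in cell cycle control and DNA damage repair. Read-out: growth inhibition vs vehicle.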

[8] = NCI Yeast Anticancer Drug Screen. Data for the bub3 strain (AID 167); conditions: S. cerevisiae bub3 mutant strain, stronger effect = higher value
Method in brief: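 Yeast carrying a defined mutation is treated with each compound, and growth is compared with that of vehicle-exposed cells to give inhibition.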

[9] = NCI Yeast Anticancer Drug Screen. Data for the wt2 strain (AID 169);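 further: 0% = growth of vehicle-treated yeast cultures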; conditions: S. cerevisiae wt2 strain growth inhibition, stronger effect = higher value
Method in brief: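 Growth of compound-treated yeast is measured and expressed as inhibition relative to vehicle-only controls.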

[10] = NCI Yeast Anticancer Drug Screen. Data for the mlh1 strain (AID 171);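 further: 0% = growth of vehicle-treated control cultures of the same strain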; conditions: S. cerevisiae mlh1 strain growth inhibition, stronger effect = higher value
Method in brief: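 Test agents were incubated with yeast bearing a defined DNA damage repair or cell cycle control alteration; values are growth inhibition normalised to vehicle-treated cultures.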

[11] = NCI Yeast Anticancer Drug Screen. Data for the sgs1 strain (AID 173);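 further: 0% = growth of vehicle-only control cultures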; conditions: S. cerevisiae sgs1 mutant, stronger effect = higher value
Method in brief: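 Strain with an altered DNA repair or cell cycle pathway exposed to compound. Growth then measured. Value = inhibition versus vehicle control.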

[12] = NCI Yeast Anticancer Drug Screen. Data for the mlh1 rad18 strain (AID 175); conditions: S. cerevisiae mlh1 rad18 strain growth inhibition, stronger effect = higher value
Method in brief: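 A repair-deficient yeast strain is exposed to test compound, and growth is scored relative to vehicle-treated controls.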

[13] = NCI Yeast Anticancer Drug Screen. Data for the rad18 strain (AID 177); conditions: S. cerevisiae rad18 mutant growth inhibition, stronger effect = higher value
Method in brief: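 DNA-repair-defective yeast; compound treatment; growth inhibition scored against vehicle.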

[14] = NCI Yeast Anticancer Drug Screen. Data for the wt1 strain (AID 149);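 further: 0% = growth of vehicle-treated wt1 cultures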; conditions: S. cerevisiae wt1 strain (SPY 50644) growth inhibition, stronger effect = higher value
Method in brief: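 wt1 yeast, compound-treated; % growth inhibition vs vehicle control.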

[15] = NCI Yeast Anticancer Drug Screen. Data for the CLN2oe strain (AID 163);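 further: 0% = growth of vehicle-only control cultures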; conditions: S. cerevisiae CLN2oe strain, stronger effect = higher value
Method in brief: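 Cells of an engineered yeast line with disturbed cell-cycle regulation are treated with compound. Inhibition of growth is then calculated relative to the vehicle-treated reference.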

[16] = at 5.0 µM (retest, dose inferred, filed as 0.5)
[17] = at 50.0 µM (retest, dose inferred, filed as 5.0)

For `O=C(O)/C=C\C(=O)NNc1ccc(Br)cc1`, the growth inhibition ([1]; at 1.2 µM) was 14% (inactive), the growth inhibition ([1]; at 3.7 µM) was 78% (active) and the growth inhibition ([1]; at 11.0 µM) was 98% (active). For the same molecule, the growth inhibition ([1]; at 33.0 µM) was 99% (active), the growth inhibition ([1]; at 100.0 µM) was 99% (active) and the growth inhibition ([2]; at 1.2 µM) was -1% (inactive). The growth inhibition ([2]; at 3.7 µM) was 32% (inactive), the growth inhibition ([2]; at 11.0 µM) was 99% (active) and the growth inhibition ([2]; at 33.0 µM) was 99% (active). The growth inhibition ([2]; at 100.0 µM) was 98% (active), the growth inhibition ([3]; at 1.2 µM) was 8% (inactive) and the growth inhibition ([3]; at 3.7 µM) was 53% (inactive). For the same molecule, the growth inhibition [3, 16] was 10% (inactive), the growth inhibition ([3]; at 11.0 µM) was 99% (active) and the growth inhibition ([3]; at 33.0 µM) was 98% (active). For the same molecule, the growth inhibition [3, 17] was 97% (active), the growth inhibition ([3]; at 50.0 µM) was 98.3% (active) and the growth inhibition ([3]; at 100.0 µM) was 99% (active). For the same molecule, the growth inhibition ([4]; at 1.2 µM) was 1% (inactive), the growth inhibition ([4]; at 3.7 µM) was 90% (active) and the growth inhibition [4, 16] was 76% (active). For the same molecule, the growth inhibition ([4]; at 11.0 µM) was 99% (active), the growth inhibition ([4]; at 33.0 µM) was 99% (active) and the growth inhibition [4, 17] was 99% (active). The growth inhibition ([4]; at 50.0 µM) was 98.2% (active), the growth inhibition ([4]; at 100.0 µM) was 99% (active) and the growth inhibition ([5]; at 1.2 µM) was 4% (inactive). For the same molecule, the growth inhibition ([5]; at 3.7 µM) was 99% (active), the growth inhibition ([5]; at 11.0 µM) was 99% (active) and the growth inhibition ([5]; at 33.0 µM) was 99% (active). The growth inhibition ([5]; at 100.0 µM) was 99% (active), the growth inhibition [6, 16] was 31% (inactive) and the growth inhibition [6, 17] was 98% (active). For the same molecule, the growth inhibition ([6]; at 50.0 µM) was 98.5% (active), the growth inhibition [7, 16] was 15% (inactive) and the growth inhibition [7, 17] was 97% (active). The growth inhibition ([7]; at 50.0 µM) was 97.3% (active), the growth inhibition ([8]; at 1.2 µM) was 10% (inactive) and the growth inhibition ([8]; at 3.7 µM) was 60% (inactive). The growth inhibition [8, 16] was 3% (inactive), the growth inhibition ([8]; at 11.0 µM) was 99% (active) and the growth inhibition ([8]; at 33.0 µM) was 99% (active). The growth inhibition [8, 17] was 97% (active), the growth inhibition ([8]; at 50.0 µM) was 98.5% (active) and the growth inhibition ([8]; at 100.0 µM) was 99% (active). The growth inhibition ([9]; at 1.2 µM) was 13% (inactive), the growth inhibition ([9]; at 3.7 µM) was 99% (active) and the growth inhibition ([9]; at 11.0 µM) was 99% (active). For the same molecule, the growth inhibition ([9]; at 33.0 µM) was 99% (active), the growth inhibition ([9]; at 100.0 µM) was 99% (active) and the growth inhibition ([10]; at 1.2 µM) was -2% (inactive). The growth inhibition ([10]; at 3.7 µM) was 77% (active), the growth inhibition ([10]; at 11.0 µM) was 98% (active) and the growth inhibition ([10]; at 33.0 µM) was 98% (active). For the same molecule, the growth inhibition ([10]; at 100.0 µM) was 99% (active), the growth inhibition ([11]; at 1.2 µM) was 4% (inactive) and the growth inhibition ([11]; at 3.7 µM) was 66% (inactive). The growth inhibition ([11]; at 11.0 µM) was 99% (active), the growth inhibition ([11]; at 33.0 µM) was 99% (active) and the growth inhibition ([11]; at 100.0 µM) was 99% (active). The growth inhibition [12, 16] was 27% (inactive), the growth inhibition [12, 17] was 98% (active) and the growth inhibition ([12]; at 50.0 µM) was 98.3% (active). For the same molecule, the growth inhibition ([13]; at 1.2 µM) was -2% (inactive), the growth inhibition ([13]; at 3.7 µM) was 95% (active) and the growth inhibition ([13]; at 11.0 µM) was 98% (active). For the same molecule, the growth inhibition ([13]; at 33.0 µM) was 98% (active) and the growth inhibition ([13]; at 100.0 µM) was 98% (active).
For `Cc1ccc(P(c2ccc(C)cc2)c2ccc(C)cc2)cc1`, the growth inhibition ([14]; at 1.2 µM) was -25% (inactive), the growth inhibition ([14]; at 3.7 µM) was -12% (inactive) and the growth inhibition ([14]; at 11.0 µM) was -5% (inactive). For the same molecule, the growth inhibition ([14]; at 33.0 µM) was 1% (inactive), the growth inhibition ([14]; at 100.0 µM) was 7% (inactive) and the growth inhibition ([1]; at 1.2 µM) was -7% (inactive). For the same molecule, the growth inhibition ([1]; at 3.7 µM) was -10% (inactive), the growth inhibition ([1]; at 11.0 µM) was -12% (inactive) and the growth inhibition ([1]; at 33.0 µM) was -23% (inactive). For the same molecule, the growth inhibition ([1]; at 100.0 µM) was -34% (inactive), the growth inhibition ([5]; at 1.2 µM) was -34% (inactive) and the growth inhibition ([5]; at 3.7 µM) was -41% (inactive). For the same molecule, the growth inhibition ([5]; at 11.0 µM) was -40% (inactive), the growth inhibition ([5]; at 33.0 µM) was -31% (inactive) and the growth inhibition ([5]; at 100.0 µM) was -31% (inactive). The growth inhibition ([15]; at 1.2 µM) was 8% (inactive), the growth inhibition ([15]; at 3.7 µM) was 4% (inactive) and the growth inhibition ([15]; at 11.0 µM) was 4% (inactive). The growth inhibition ([15]; at 33.0 µM) was 10% (inactive), the growth inhibition ([15]; at 100.0 µM) was 18% (inactive) and the growth inhibition ([9]; at 1.2 µM) was -17% (inactive). For the same molecule, the growth inhibition ([9]; at 3.7 µM) was -15% (inactive), the growth inhibition ([9]; at 11.0 µM) was -15% (inactive) and the growth inhibition ([9]; at 33.0 µM) was 5% (inactive). The growth inhibition ([9]; at 100.0 µM) was 13% (inactive), the growth inhibition ([10]; at 1.2 µM) was -30% (inactive) and the growth inhibition ([10]; at 3.7 µM) was -36% (inactive). For the same molecule, the growth inhibition ([10]; at 11.0 µM) was -16% (inactive), the growth inhibition ([10]; at 33.0 µM) was -6% (inactive) and the growth inhibition ([10]; at 100.0 µM) was 13% (inactive). For the same molecule, the growth inhibition ([11]; at 1.2 µM) was -27% (inactive), the growth inhibition ([11]; at 3.7 µM) was -27% (inactive) and the growth inhibition ([11]; at 11.0 µM) was 4% (inactive). The growth inhibition ([11]; at 33.0 µM) was 18% (inactive), the growth inhibition ([11]; at 100.0 µM) was 39% (inactive) and the growth inhibition ([13]; at 1.2 µM) was -1% (inactive). The growth inhibition ([13]; at 3.7 µM) was -4% (inactive), the growth inhibition ([13]; at 11.0 µM) was 9% (inactive) and the growth inhibition ([13]; at 33.0 µM) was 28% (inactive). The growth inhibition ([13]; at 100.0 µM) was 34% (inactive).
For `Nc1ccccc1SSc1ccccc1N`, the growth inhibition [3, 16] was 27% (inactive) and 9% (inactive) and 56% (inactive), the growth inhibition [3, 17] was 99% (active) and -9% (inactive) and the growth inhibition ([3]; at 50.0 µM) was 99.4% (active) and 99% (active) and 99.3% (active). For the same molecule, the growth inhibition [4, 16] was 80% (active) and 18% (inactive) and 29% (inactive), the growth inhibition [4, 17] was 99% (active) and 0% (inactive) and the growth inhibition ([4]; at 50.0 µM) was 99.5% (active) and 99.1% (active). For the same molecule, the growth inhibition [6, 16] was 67% (inactive) and 13% (inactive) and 41% (inactive), the growth inhibition [6, 17] was 99% (active) and 12% (inactive) and the growth inhibition ([6]; at 50.0 µM) was 99.3% (active). The growth inhibition [8, 16] was 87% (active) and 13% (inactive) and 89% (active), the growth inhibition [8, 17] was 99% (active) and 28% (inactive) and the growth inhibition ([8]; at 50.0 µM) was 98.3% (active) and 99.1% (active). The growth inhibition [12, 16] was 80% (active) and 17% (inactive) and 46% (inactive), the growth inhibition [12, 17] was 99% (active) and 7% (inactive) and the growth inhibition ([12]; at 50.0 µM) was 99.3% (active) and 99% (active).
For `COc1nc(N)c(N=CC(OC(C)=O)C(OC(C)=O)C(COC(C)=O)OC(C)=O)c(=O)n1C` (stereo not drawn), the growth inhibition [3, 16] was -3% (inactive) and -10% (inactive) and 6% (inactive), the growth inhibition [3, 17] was -9% (inactive) and -4% (inactive) and -19% (inactive) and the growth inhibition [4, 16] was 24% (inactive) and -10% (inactive) and 7% (inactive). The growth inhibition [4, 17] was 3% (inactive) and 1% (inactive) and 5% (inactive), the growth inhibition [6, 16] was 8% (inactive) and 6% (inactive) and 29% (inactive) and the growth inhibition [6, 17] was 13% (inactive) and -2% (inactive) and -3% (inactive). For the same molecule, the growth inhibition [7, 16] was -6% (inactive) and 1% (inactive) and 6% (inactive), the growth inhibition [7, 17] was -13% (inactive) and 6% (inactive) and 19% (inactive) and the growth inhibition [8, 16] was 10% (inactive) and 11% (inactive) and 13% (inactive). The growth inhibition [8, 17] was -7% (inactive) and -8% (inactive) and -4% (inactive).
